FMDV inh – antivirals against foot and mouth disease virus; FMDV antiviral cell-based qHTS; Potency, µM (titrated, usually from 57.9 µM), for inactives: at the top dose activity change, negative = inhibition, most hits filed as inhibitors; actives 1.2% (n = 410,000); calls by dose curve; tested in HEK293T cells; note: read-out not given here; potency is the fitted concentration of half-maximal effect; nearly all actives have a fitted effect of over 45% in size
Lassa entry inh – inhibitors of Lassa virus binding or cell entry; Lassa virus pseudotype entry inhibition, cell reporter; Potency, µM (doses to about 37.9 µM), for the others: at the highest dose activity change, negative = inhibition, hits mostly inhibitors; AID 540256; actives 1.2% (n = 300,000); calls by dose curve; tested in HEK293 cells; note: potency is the fitted concentration of half-maximal effect; nearly all actives have a fitted effect of over 50% in size
Marburg entry inh – inhibitors of Marburg virus binding or cell entry; Potency, µM (series often up to 37.8 µM), for inactives: at the top dose activity change, negative = inhibition, most hits filed as inhibitors; AID 540276; Marburg virus pseudotyped entry inhibition, cell reporter; actives 1.8% (n = 300,000); calls by dose curve; tested in HEK293 cells; note: potency is the fitted concentration of half-maximal effect
HCV inhibitor – blocks hepatitis C virus | Huh7.5.1 HCVcc-Cre infection, luciferase reporter, 44 h | Potency, µM (titrated, usually from 41.8 µM), without a hit: at the top dose activity change, negative = inhibition, actives largely listed as inhibitors | actives 3.4% (n = 340,000); active = well fitted inhibition curve with a large enough effect; inconclusive = small, poorly fitted or top-dose-only effect, or another doubt; inactive = no such curve, though single readings can be large or run the other way; note: potency is the fitted concentration of half-maximal effect
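A cell-based infection assay in which seeded cells (1,000 per well) receive test compound after 4 h, are inoculated with HCVcc-Cre at approximately 0.5 moi, and are incubated 44 h before luminescence detection.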
HCMV antiviral – inhibitors of human cytomegalovirus. HFF cells, HCMV-luciferase reporter, 72 h; active compounds read low. activity change, negative = inhibition, % at 57.5 µM. actives 4.5% (n = 410,000). AID 1259415; in the data active = activity change below about -60%; inconclusive = no clear call, values can overlap the other calls; inactive = above about -39%
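Inhibition of viral replication was scored as loss of reporter luminescence in HFFs infected with HCMV-luciferase (MOI 1 PFU/cell) for 72 h; compounds tested at 2 doses, normalized to buffer and Salinomycin controls.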
The depositor's hits bear a star; ? = inconclusive; / = not tested or not shown; [ ] = another dose, or the depositor's remark. The list is not random: actives were taken first. Their share in the collection is about 7.9%. % is set by controls: 0 for no effect and ±100 for the full control effect.

SMILES	FMDV inh	Lassa entry inh	Marburg entry inh	HCV inhibitor	HCMV antiviral
Cc1oc2c(c1C(=O)c1ccccc1)C(=O)C(=O)c1ccccc1-2	?	10µM*	?	10µM*	-103*
COc1ccc(OC)c(COC(=O)c2cc([N+](=O)[O-])ccc2N2CCOCC2)c1	-14%	/	/	8.9µM*	-9
Cc1ccccc1NC(C)C(=O)N/N=C/c1ccccc1OCc1cccc(Br)c1 (stereo not drawn)	0%	?	?	?	55
Cc1ccccc1-n1cc(CNC(=O)CN2Cc3ccccc3OC(C)C2)cn1 (stereo not drawn)	-6%	/	/	/	/
Cc1ccc(-c2noc(-c3cccnc3N(C)Cc3ccc(Cl)cc3)n2)cc1	1%	-3%[46.1 µM]	-22%[46.1 µM]	/	32
CCc1ccccc1NC(=O)c1sc2nc3n(c(=O)c2c1C)CCC3	4%	-9%[46.1 µM]	/	/	6
Cc1cc2nc(/C=C/c3cccnc3)[nH]c2cc1C	50%	/	/	-7%	-92*
COc1cccc(NC(=O)Cn2c(=O)n(CCCCC(=O)NCCc3ccccc3)c(=O)c3ccccc32)c1	-9%	9%[46.1 µM]	-5%[46.1 µM]	/	-22
CCOC(=O)c1ccccc1Nc1cn(C(C)=O)c2ccccc12	-19%	?	-2%	0%	-3
CS(=O)(=O)N(CC(=O)NC1CC2CCC1C2)c1cccc(C(F)(F)F)c1 (stereo not drawn)	-7%	-19%	-16%	9%	-103*
O=C(CSc1ncn[nH]1)Nc1ccccc1Sc1ccc(Cl)cc1	16µM*	?	-12%	?	?
Cc1cccc(CN2C(=O)c3ccccc3Sc3ccc(C(=O)NCc4ccco4)cc32)c1	-7%	?	/	/	-73*
COc1ccc(/C=C2\SC(=S)N(CCCC(=O)NNC(=O)c3ccccc3O)C2=O)cc1	4.5µM*	2.2µM*	?	?	-75*
Brc1ccc2c(c1)-n1c(nc3ccccc31)CN2	/	/	/	/	-36
COc1cccc(NC(=O)c2ccc(-c3nc(COc4ccc(C)cc4)c(C)o3)cc2)c1	0%	?	/	/	17
Cc1ccc(S(=O)(=O)N2CCC(C(=O)Nc3ccc(C(C)C)cc3)CC2)cc1	0%	/	/	11µM*	4
Cc1cc(C)c(C(=O)CSc2n[nH]c(-c3ccncc3)n2)c(C)c1	-17%	0%	?	7%	-66*
COC(=O)C1=CN(c2cccc(C)c2)C=C(C(=O)OC)C1c1cc(OC)c(O)c([N+](=O)[O-])c1	-13%	4.1µM*	?	3%	118
O=C1[C@@H]2[C@H](ON(c3ccccc3)[C@H]2c2ccncc2)C(=O)N1c1ccccc1	/	/	18%	/	/
FC(F)(F)c1cc(CCN2CCNC[C@@H]2c2ccccc2)cc(C(F)(F)F)c1	-12%	/	/	?	4
CC(C)Oc1cccc(C(=O)Nc2ccc(N3CCN(C)CC3)cc2)c1	56%	/	/	-15%	44
O=C(CCc1ccccc1)NC(NC(=S)Nc1ccc(Br)cc1)C(Cl)(Cl)Cl (stereo not drawn)	/	?	?	2µM*	-14
CN(C)S(=O)(=O)c1ccc2c(c1)c(=O)c(C(=O)N1CCN(c3cccc(Cl)c3)CC1)cn2C	-4%	-2%[46.1 µM]	?	/	-7
COc1ccccc1-c1nc(SCC(=O)N(C)c2ccccc2)c2c(=O)n(C)c(=O)n(C)c2n1	-26%	-5%	0%[46.1 µM]	6.3µM*	9
Cc1nc(N2CCN(c3ccccn3)CC2)c2c(C)c(C(=O)N3CCN(c4ccccc4F)CC3)sc2n1	?	?	7.9µM*	32µM*	14
Cc1ccc(Nc2sc(C(=O)c3ccc(F)cc3)c(N)c2S(=O)(=O)c2ccc(C)cc2)cc1	-8%	1.1µM*	/	/	-8
O=C(Nc1ccc2oc(-c3ccccc3)nc2c1)c1ccccc1F	40%	?	1%	?	-89*
CCOc1ccc(C(=O)Nc2cnn(Cc3ccc(Cl)c(Cl)c3)c2)cc1	?	?	?	13µM*	-70*
COc1cc(-c2cc(-c3ccc(O)cc3)nc(N)c2C#N)ccc1O	-13%	?	?	?	-70*
Cc1cnc(-n2ncc(C(=O)N(C)C3CCOC3)c2-c2cccs2)nc1-c1ccc(F)cc1 (stereo not drawn)	36%	/	/	/	/

Assay outcomes (PubChem BioAssay)
